# In PubChem BioAssay:
# A number with no mark means an inactive call. Activity calls are given as the source filed them. No stated cut-off is given here; in the data, active means inhibition above about 33%; inactive means the rest.
# Assay: compounds suppressing VP16-driven luciferase signal – cell-based, luminescence, high throughput, counter-screen for LRH-1 inverse agonist project (AID 651615)
# Conditions: Gal4-VP16 luciferase reporter cells, at 3.6 µM, stronger effect = higher value
row,Structure (SMILES),inhibition
1,O=C(c1ccccc1)c1ccc2nc(N3CCN(C(=O)c4ccco4)CC3)c3nncn3c2c1,-14.2%
2,Clc1ccc2c(c1)-c1ccccc1C1=NCCN12,64.1% (active)
3,COc1cc(N)c2ncccc2c1Cl,10.7%
4,COc1ccc(OC)c(/C=N/N=C2\SCC(=O)N2Cc2ccco2)c1,5.2%
5,Cc1cccc(C(=O)N[C@H](C(=O)Nc2ncc(C)s2)C(C)C)c1,8.22%
6,Cc1cc(C)c(C(N)=O)c(Nc2cccc3ccccc23)n1,-17.9%
7,Cc1cc2oc(=O)cc(C)c2cc1NC(=O)CCl,-57.1%
8,O=C(Nc1c(Cl)ccc2nsnc12)c1ccc([N+](=O)[O-])o1,-11.9%
9,COc1ccc(NC(=O)COc2cccc3c2CCN(C)C3=O)c(OC)c1,-23.8%
10,CC[n+]1ccc(/C=C/c2ccc(N(C)C)cc2)c2ccccc21,91.1% (active)
11,O=C(Nc1cccc(NC(=O)c2ccc([N+](=O)[O-])o2)c1)c1ccco1,-8.09%
12,O=C(CN1CCN(S(=O)(=O)c2cc(Cl)ccc2Cl)CC1)Nc1ccc2c(c1)OCCO2,-3.13%
13,CC(=O)Nc1cc(-c2ccc(F)cc2)cn2c(-c3ccc(S(C)(=O)=O)cc3)cnc12,-16.1%
14,CC(C)NC(=O)N1Cc2cc(C(=O)NC3CCCC3)nc(-c3cccc(-c4cccnc4)c3)c2[C@@H]1CCO,5.54%
15,CC[C@@H](C(=O)[C@@H](C)[C@@H](O)[C@H](C)[C@@H]1O[C@@H]([C@@H](CC)C(=O)O)CC[C@@H]1C)[C@H]1O[C@]2(C=C[C@@H](O)[C@]3(CC[C@@](C)([C@H]4CC[C@](O)(CC)[C@H](C)O4)O3)O2)[C@H](C)C[C@@H]1C,92.3% (active)
16,CCCc1cc(=O)oc2cc(OCC(=O)NCCc3ccc(S(N)(=O)=O)cc3)ccc12,4.44%
17,Cc1onc(-c2ccccc2Cl)c1C(=O)O/N=C(\N)c1ccc([N+](=O)[O-])o1,-5.99%
18,Cc1c(NC(=S)NC(=O)c2ccc(Cl)cc2)c(=O)n(-c2ccccc2)n1C,-1.07%

row,Structure (SMILES),inhibition
1,COc1ccccc1NC(=O)c1ccc(NC(=O)COC(=O)C(C)C)cc1,-39.4%
2,O=C(c1ccccc1)N(NC(=O)C(O)(c1ccccc1)c1ccccc1)c1cccc(F)c1,30.2%
3,O=C(Cn1nnc2ccccc2c1=O)Nc1ccc2c(c1)CCC2,0.93%
4,O=C(Nc1ccc(Cc2ccncc2)cc1)c1ccc([N+](=O)[O-])o1,-16.8%
5,COc1cccc(C2c3cc4c(cc3OC(N3CCCC3)C2C)OCO4)c1O (stereo not given),21.9%
6,O=C(COC(=O)c1ccccn1)Nc1cccnc1Cl,-6.21%
7,Cc1cc([N+](=O)[O-])ccc1NC(=O)CSc1nnc(C)n1C,-3.16%
8,NS(=O)(=O)c1ccc(O)c(NC(=O)c2ccc([N+](=O)[O-])o2)c1,2.28%
9,Cc1ccc(S(=O)(=O)N2CCc3ccccc3CC2)cc1,53.9% (active)
10,O=[N+]([O-])c1ccc(COc2cccc(CNc3ccc(Br)cc3)c2)cc1,-6.59%
11,O=C(NCCCc1ccccc1)c1cc([N+](=O)[O-])ccc1Cl,-15.8%
12,Cc1ccc[n+](CC(=O)Nc2ccc(Cl)c([N+](=O)[O-])c2)c1,13.9%
13,Cc1ccc(NC(=O)CSc2nnc(CCCCCNC(=O)OC(C)(C)C)o2)c(C)c1,4.4%
14,CC(=O)N1CCN(c2ccc(NCc3ccc(C)cc3)cc2)CC1,1.11%
15,CC1(C)Cc2ccccc2-c2nnnn21,-5.72%
16,Cc1ccc(Cl)cc1NC(=O)COC(=O)CC(C)(C)C,-10.5%
17,O=C(Nc1cccc2ccccc12)c1ccc([N+](=O)[O-])o1,-3.59%
